Test results reported in PubChem BioAssay (NCI).
About 83,000 compounds went through this panel and 20% of them were active in at least one assay; those are over-represented in the sample as a whole.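 Single-dose data. Exposure time 48 hours. Values below 10 considered active.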 Calls of active or inactive are those of the source.

system: A549/ATCC NSCLC; assay: NCI-60 one-dose screen, 48 h (100 = growth as untreated, 0 = no growth, -100 = all killed); settings: 10 µM unless noted

| Compound | growth |
| --- | --- |
| COc1ccc2c(c1)c(-c1nc(-c3c[nH]c4ncccc34)cs1)cn2CCCN1CCOCC1 | 42% (inactive) |
| C[n+]1ccc(CCc2c[nH]c3ccccc23)cc1 | 66.2% (inactive) |
| CC(C)CCN(CCC(C)C)CC(O)c1cc2c(c3ccccc13)CCCC2 (stereo unspecified) | 73.3% (inactive) |
| CO[C@H]1CC(=O)n2c3ccccc3c3c4c(c5c6ccccc6n1c5c32)C(=O)NC4=O | 57% (inactive) |
| COc1ccc(C2=CN3CC=CC3CC2=O)cc1 (stereo unspecified) | 87.4% (inactive) |
| COc1cccc(/C=C/C(=O)c2cc3c(N)c(C(=O)Nc4cccc5ccccc45)sc3nc2C)c1 | 20.3% (inactive) |
| Cc1ccc(CNc2ccc3nc(CCC(C)C)[nH]c3c2)cc1 | 97.6% (inactive) |
| COc1ccc(/C(C)=C(/c2ccc(OCCCN(C)C)cc2)c2ccc(OC(=O)c3ccccc3)cc2)cc1 | 69.4% (inactive) |
| COC(=O)CC[C@@H]1O[C@@H](c2ccc(F)cc2)[C@@H](O)[C@H]1O | 112% (inactive) |
| O=C1/C=C/[C@@H](O)[C@@H]2C[C@@H](O)C[C@H]2/C=C/CCC[C@H](CCO)O1 | 17.7% (inactive) |
| COc1cccc(-c2cc(-c3cccc(Cl)c3)c(C#N)c(=O)[nH]2)c1 | 70.9% (inactive) |
| COc1ccc(CNc2c3ccccc3nc3ccccc23)c(OC)c1 | 35.2% (inactive) |
| CCN(CC)c1ccc(CNc2cc(C)nc3ccccc23)cc1 | 72.7% (inactive) |
| O=C1Nc2ccccc2/C1=C\c1c[nH]c2ccc(Br)cc12 | 73.5% (inactive) |
| O=C(CCCCCNC(=O)c1cc(=O)c(O)co1)Nc1ccccc1 | 97.6% (inactive) |
| CCOc1ccc(-n2nc(C(=O)NCc3ccccc3OC)nc2-c2cc(OC)c(OC)c(OC)c2)cc1 | 34.5% (inactive) |
| COc1ccc(-c2nc(/C=C3\C(=O)N(C)c4ccccc43)c3ccccn23)cc1 | 88.7% (inactive) |
| FC(F)(F)Oc1cccc(-c2cnc3ccc(-c4ccncc4)nn23)c1 | 11.5% (inactive) |
| CCN1C(=O)N(CC)C2C1NN=c1s/c(=C3\C(=O)N(CC(C)C)c4ccccc43)c(=O)n12 (stereo unspecified) | 21.6% (inactive) |
| COc1cc(OC)c(C(=O)C(CN(C)C)CN(C)C)cc1OC | 109% (inactive) |
| Cc1ccc(/C=C/C(=O)c2ccc(-n3cc(CN4CCN(c5cc6c(cc5F)c(=O)c(C(=O)O)cn6C5CC5)CC4)nn3)cc2)cc1 | 93.5% (inactive) |
| NC1(CO)COC(c2ccccc2)OC1 (stereo unspecified) | 101% (inactive) |
| COc1cc(C2C(C(=O)OCc3ccccc3)=C(C)NC(C)=C2C(=O)OCc2ccccc2)cc(OC)c1OC | 23.4% (inactive) |
| CC1=C(CCC(C)NCc2ccc(OCCCN3CCCCC3)cc2)C(C)(C)CCC1 (stereo unspecified) | -64.2% (active) |
| N#C/C(=C\c1ccc([N+](=O)[O-])cc1)n1nnc2cc(F)c(F)cc21 | 64.5% (inactive) |
| CS(=O)(=O)c1ccc(NC(=O)c2ccccc2)nc1 | 96.3% (inactive) |
